Among the test systems are NCI-H23 lung; NCI-H226 lung; NCI-H322M lung; HOP-62 NSCLC; NCI-H460 lung; HOP-92 NSCLC; NCI-H522 lung; A549/ATCC NSCLC; 786-0 renal; COLO 205 colon; DU-145 prostate; K-562 leukemia; MALME-3M melanoma; MDA-MB-231 breast; RXF 393 renal; SF-268 CNS; SF-295 CNS; SF-539 CNS; UACC-257 melanoma; M14 melanoma.
Holding throughout (assay): NCI-60 one-dose screen, 48 h (100 = growth as untreated, 0 = no growth, -100 = all killed)
What all share (conditions): 10 µM unless noted

Structures are written as SMILES. Values joined by “and” are separate entries in the source; they are usually repeats but may differ in a detail not shown here. Equal entries are not always repeated. About 83,000 compounds went through this panel and 20% of them were active in at least one assay; those are over-represented in the sample as a whole.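 Method: cells in 96-well plates; compound added at one concentration; 48 h incubation; percent growth measured; values under 10 scored active.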 Where a structure was tested more than once in an assay, its records may differ in their call. Active and inactive are the calls of the source.

Regarding `COc1ccccc1C(C)=O`, the growth is 94% (inactive) and 109% (inactive) in the assay on NCI-H23 lung; 95.2% (inactive) and 107% (inactive) with NCI-H226 lung; 97.5% (inactive) and 103% (inactive) with NCI-H322M lung; 107% (inactive) and 102% (inactive) in the assay on HOP-62 NSCLC; 99.8% (inactive) and 109% (inactive) with NCI-H460 lung; 70.5% (inactive) in the assay on HOP-92 NSCLC. Moreover, the growth in the assay on NCI-H522 lung is 113% (inactive); in the assay on A549/ATCC NSCLC, 107% (inactive) and 96.9% (inactive); in the assay on 786-0 renal, 110% (inactive) and 96.6% (inactive); with COLO 205 colon, 105% (inactive); in the assay on DU-145 prostate, 107% (inactive) and 113% (inactive); in the assay on K-562 leukemia, 84.9% (inactive) and 106% (inactive). Moreover, the growth was 114% (inactive) and 107% (inactive) in the assay on MALME-3M melanoma; 104% (inactive) and 117% (inactive) with MDA-MB-231 breast; 99.3% (inactive) and 121% (inactive) with RXF 393 renal; 92.7% (inactive) and 107% (inactive) with SF-268 CNS; 106% (inactive) in the assay on SF-295 CNS; 105% (inactive) and 107% (inactive) in the assay on SF-539 CNS. Moreover, the growth in the assay with UACC-257 melanoma is 107% (inactive) and 110% (inactive); with M14 melanoma, 105% (inactive) and 95.7% (inactive).

On to `CCOc1ccc(Nc2c3ccccc3nc3ccccc23)cc1`, for which the growth in the assay on NCI-H23 lung is 92.1% (inactive) and 36.3% (inactive) and 18.6% (inactive); in the assay with NCI-H226 lung, -12.9% (active) and 19.1% (inactive); with NCI-H322M lung, 99.3% (inactive) and 44.4% (inactive) and 38.3% (inactive); with HOP-62 NSCLC, 92.5% (inactive) and 37.1% (inactive) and 42.1% (inactive); with NCI-H460 lung, 93.6% (inactive) and 3.2% (active) and 4.66% (active); with HOP-92 NSCLC, 72.2% (inactive) and -5.95% (active) and -4.39% (active). The growth with NCI-H522 lung was 10.1% (inactive) and 35.9% (inactive); in the assay on A549/ATCC NSCLC it was 87.5% (inactive) and 12.3% (inactive) and 21% (inactive); with 786-0 renal, 84.8% (inactive) and 30.1% (inactive) and 43.7% (inactive); with COLO 205 colon, 103% (inactive) and -11.2% (active) and 24.5% (inactive); with DU-145 prostate it was 104% (inactive) and 23.1% (inactive) and 35.2% (inactive); in the assay on K-562 leukemia, 81.3% (inactive) and 6.44% (active) and 3.81% (active). The growth in the assay on MALME-3M melanoma was 99% (inactive) and 5.36% (active) and 13.2% (inactive); with MDA-MB-231 breast it was 94.2% (inactive) and 45.9% (inactive) and 48.4% (inactive); in the assay with RXF 393 renal it was 83.7% (inactive) and -4.09% (active) and 10% (active); in the assay on SF-268 CNS, 108% (inactive) and 34.7% (inactive) and 45.7% (inactive); in the assay on SF-295 CNS, 65.7% (inactive) and 28.8% (inactive) and 17.1% (inactive); in the assay on SF-539 CNS, 94.5% (inactive) and 17.9% (inactive) and 11% (inactive). Also, the growth in the assay on UACC-257 melanoma is 96% (inactive) and 24.7% (inactive) and 44.7% (inactive); in the assay on M14 melanoma, 95% (inactive) and 19.4% (inactive) and 40.4% (inactive).

`S=C(S)N1CCCC1`: the growth in the assay on NCI-H23 lung is 108% (inactive) and 102% (inactive); in the assay with NCI-H226 lung, 108% (inactive) and 111% (inactive); in the assay on NCI-H322M lung it was 107% (inactive) and 97.7% (inactive); with HOP-62 NSCLC it was 124% (inactive) and 100% (inactive); in the assay with NCI-H460 lung it was 62.2% (inactive); in the assay with HOP-92 NSCLC it was 91.9% (inactive) and 88% (inactive). The growth with NCI-H522 lung is 8.09% (active) and -11.7% (active); with A549/ATCC NSCLC, 70.6% (inactive) and 58.4% (inactive); in the assay on 786-0 renal it was 103% (inactive) and 106% (inactive); in the assay on COLO 205 colon, 60.7% (inactive) and 49.9% (inactive); with DU-145 prostate it was 105% (inactive) and 128% (inactive); in the assay with K-562 leukemia, 39.6% (inactive) and 76.5% (inactive). For the same compound, the growth with MALME-3M melanoma is 96.1% (inactive) and 99.7% (inactive); in the assay on MDA-MB-231 breast, 92.3% (inactive) and 125% (inactive); in the assay on RXF 393 renal, 112% (inactive) and 125% (inactive); in the assay with SF-268 CNS it was 97% (inactive) and 116% (inactive); with SF-295 CNS, 112% (inactive) and 103% (inactive); in the assay with SF-539 CNS it was 110% (inactive) and 128% (inactive). For the same compound, the growth with UACC-257 melanoma is 96.5% (inactive) and 92.6% (inactive); in the assay on M14 melanoma, 93.8% (inactive) and 101% (inactive).

In the case of `S=C1SCN(Cc2ccccc2)CN1Cc1ccccc1`, the growth in the assay on NCI-H23 lung was 81.2% (inactive); in the assay on NCI-H226 lung, 88.8% (inactive); in the assay on NCI-H322M lung, 94.5% (inactive); in the assay with HOP-62 NSCLC, 100% (inactive); in the assay with NCI-H460 lung, 95.5% (inactive); with HOP-92 NSCLC, 37.3% (inactive). Besides, the growth in the assay with NCI-H522 lung is 21.5% (inactive); in the assay with A549/ATCC NSCLC, 93.7% (inactive); in the assay with 786-0 renal, 49.8% (inactive); in the assay on COLO 205 colon it was 78.1% (inactive); in the assay with DU-145 prostate, 41.8% (inactive); with K-562 leukemia it was 46.4% (inactive). In addition, the growth with MALME-3M melanoma was 92.1% (inactive); in the assay on MDA-MB-231 breast, 85% (inactive); with RXF 393 renal it was 87.1% (inactive); in the assay on SF-268 CNS, 73.5% (inactive); in the assay on SF-295 CNS, 100% (inactive); in the assay with SF-539 CNS, 91.4% (inactive). Further, the growth in the assay on UACC-257 melanoma was 95.2% (inactive); in the assay on M14 melanoma, 82.3% (inactive).

In the case of `O=C(Nc1cccc(-n2ccc3c(NC(=O)c4ccccc4)nccc32)c1)c1ccc(Cl)c(C(F)(F)F)c1`, the growth was -9.83% (active) and 72.4% (inactive) in the assay on NCI-H23 lung; 34.5% (inactive) and 75.3% (inactive) in the assay on NCI-H226 lung; 22.6% (inactive) and 79.3% (inactive) in the assay with NCI-H322M lung; -50.5% (active) and 67.7% (inactive) with HOP-62 NSCLC; -51.4% (active) and 12.8% (inactive) in the assay with NCI-H460 lung; -13.5% (active) with HOP-92 NSCLC. Besides, the growth was 82.8% (inactive) in the assay with NCI-H522 lung; 36.8% (inactive) in the assay on A549/ATCC NSCLC; -74.9% (active) and 48% (inactive) in the assay on 786-0 renal; -49.7% (active) and 55.7% (inactive) in the assay on COLO 205 colon; -36% (active) and 61.6% (inactive) in the assay on DU-145 prostate; 2.58% (active) and 27.6% (inactive) with K-562 leukemia. The growth with MALME-3M melanoma is -35.4% (active); in the assay with MDA-MB-231 breast, -11.2% (active) and 81.4% (inactive); in the assay with RXF 393 renal, -89.4% (active) and 94.8% (inactive); in the assay with SF-268 CNS, -44.1% (active); in the assay on SF-295 CNS, -53.7% (active) and 38.4% (inactive); with SF-539 CNS, -66% (active) and 52.8% (inactive). Besides, the growth is 65.2% (inactive) in the assay on UACC-257 melanoma; -29.6% (active) and 64% (inactive) in the assay with M14 melanoma.

For `NC(=O)c1ccccc1OCC(O)CO` (stereo not given), the growth was 110% (inactive) in the assay with NCI-H23 lung; 95.8% (inactive) with NCI-H226 lung; 110% (inactive) in the assay with NCI-H322M lung; 101% (inactive) with HOP-62 NSCLC; 103% (inactive) with NCI-H460 lung; 117% (inactive) with HOP-92 NSCLC. Further, the growth in the assay with NCI-H522 lung is 98.4% (inactive); with A549/ATCC NSCLC, 98.1% (inactive); in the assay with 786-0 renal it was 103% (inactive); in the assay with COLO 205 colon it was 114% (inactive); in the assay on DU-145 prostate, 114% (inactive); in the assay on K-562 leukemia, 107% (inactive). Moreover, the growth in the assay with MALME-3M melanoma is 115% (inactive); in the assay with MDA-MB-231 breast, 103% (inactive); in the assay on RXF 393 renal, 98.9% (inactive); in the assay with SF-268 CNS, 105% (inactive); with SF-295 CNS it was 83.1% (inactive); in the assay on SF-539 CNS, 90.2% (inactive). The growth in the assay on UACC-257 melanoma is 97.9% (inactive); in the assay on M14 melanoma, 112% (inactive).

Consider `OC1CCC(Oc2cccc3cnc(Nc4ccc5nc[nH]c5c4)nc23)CC1` (stereo not given), for which the growth in the assay on NCI-H23 lung is -21.5% (active) and 25.5% (inactive); with NCI-H226 lung it was 9.66% (active) and 31.6% (inactive); in the assay with NCI-H322M lung, 12.2% (inactive) and 50.6% (inactive); with HOP-62 NSCLC it was -24.5% (active) and 5.23% (active); in the assay on NCI-H460 lung it was 4.89% (active) and 25.8% (inactive); in the assay with HOP-92 NSCLC, 14.2% (inactive) and 40.3% (inactive). Further, the growth with NCI-H522 lung was -21.9% (active) and 54% (inactive); in the assay with A549/ATCC NSCLC, -9.62% (active) and 28.9% (inactive); in the assay with 786-0 renal, 15.5% (inactive) and 38.8% (inactive); in the assay on COLO 205 colon, -30.1% (active) and 34.8% (inactive); with DU-145 prostate, 13.2% (inactive) and 48% (inactive); with K-562 leukemia, 9.4% (active) and 54% (inactive). Also, the growth in the assay with MALME-3M melanoma is -8.81% (active) and 86.7% (inactive); with MDA-MB-231 breast it was 2.87% (active) and 44.5% (inactive); with RXF 393 renal, -16.8% (active) and 23% (inactive); in the assay on SF-268 CNS, 1.49% (active) and 45.4% (inactive); in the assay on SF-295 CNS it was 13.1% (inactive) and 62.2% (inactive); in the assay with SF-539 CNS, -34.1% (active) and 32% (inactive). For the same compound, the growth in the assay on UACC-257 melanoma is -24.7% (active) and 44.8% (inactive); in the assay on M14 melanoma, -9.41% (active) and 49.1% (inactive).

For the compound `CC(=O)Nc1cccc2c1CCCC2`, the growth in the assay on NCI-H23 lung was 98% (inactive) and 96.3% (inactive); in the assay with NCI-H226 lung, 98.9% (inactive) and 98.7% (inactive); in the assay with NCI-H322M lung it was 113% (inactive) and 98% (inactive); in the assay with HOP-62 NSCLC, 91.8% (inactive) and 84% (inactive); with NCI-H460 lung, 101% (inactive) and 111% (inactive); in the assay with HOP-92 NSCLC, 96.5% (inactive) and 80.8% (inactive). In addition, the growth in the assay with NCI-H522 lung is 68.7% (inactive) and 75.3% (inactive); in the assay on A549/ATCC NSCLC, 63.6% (inactive) and 88.1% (inactive); in the assay on 786-0 renal it was 95.8% (inactive) and 96.6% (inactive); in the assay on COLO 205 colon it was 109% (inactive) and 101% (inactive); in the assay with DU-145 prostate, 107% (inactive) and 101% (inactive); in the assay on K-562 leukemia, 109% (inactive) and 110% (inactive). The growth is 103% (inactive) and 95.5% (inactive) with MALME-3M melanoma; 115% (inactive) and 110% (inactive) in the assay with MDA-MB-231 breast; 101% (inactive) in the assay on RXF 393 renal; 95.6% (inactive) and 103% (inactive) with SF-268 CNS; 94.9% (inactive) and 100% (inactive) in the assay on SF-295 CNS; 107% (inactive) and 97.8% (inactive) in the assay on SF-539 CNS. Further, the growth is 67.1% (inactive) and 102% (inactive) in the assay on UACC-257 melanoma; 94.5% (inactive) and 101% (inactive) in the assay with M14 melanoma.

Source of the values: PubChem BioAssay (NCI).
